Assay [1] is described as follows: ATG_M_32_TRANS: Attagene TRANS-FACTORIAL HepG2 Assay for M32 Transcription Factor (Internal Marker) (AID 2282984; active = hit-call score of the fitted dose curve at least 0.9, where 1 is the maximum;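 note: transcript level of a background control reporter unit measured by RT-PCR and capillary electrophoresis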). Particulars: HepG2 Attagene TRANS M32 internal marker reporter. In outline:
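Cell-based TRANS-format assay in HepG2: exogenous chimeric GAL4 reporter units transiently expressed, compounds applied 24 h. Reporter mRNA detected by RT-PCR plus capillary electrophoresis; this readout is an internal background marker.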

For assay [2], the target named is Transcriptional activator Myb (Homo sapiens) (UniProt P10242). Put plainly: ATG_Myb_CIS: Attagene CIS-FACTORIAL HepG2 Assay for human Myeloblastosis (Myb) Proto-Oncogene Transcription Factor (AID 2282986). The following applies: HepG2 Attagene CIS-FACTORIAL Myb reporter transcription; actives raise or lower the signal. The gist of the method: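 HepG2 cells were transiently transfected with cis-regulated multiple reporter transcription units reflecting endogenous Myb activity, then exposed to compound for 24 hours. Reporter mRNA was measured by RT-PCR with capillary electrophoresis; bidirectional fitting versus DMSO baseline.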

Assay [3] deals with Myc proto-oncogene protein (Homo sapiens) (UniProt P01106). Put plainly: ATG_Myc_CIS: Attagene CIS-FACTORIAL HepG2 Assay for human Myelocytomatosis (Myc) Proto-Oncogene Transcription Factor (AID 2282990). Particulars: HepG2, Attagene cis-reporter transcription factor activity; actives raise or lower the signal. In outline:
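HepG2, transient MRTU transfection (cis promoters, endogenous TFs); 24 h dosing; TriZol RNA → oligo(dT) RT → PCR → 6-FAM primer extension → HpaI cut → CE. Bidirectional fit vs DMSO.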

Assay [4] is described as follows: ATG_Oct_MLP_CIS: Attagene CIS-FACTORIAL HepG2 Assay for human Octamer-Binding Transcription Factor (Oct) (AID 2282993). The following applies: HepG2 Attagene cis-factorial Oct reporter, mRNA; actives raise or lower the signal. The gist of the method:
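After 24 h compound exposure, transfected HepG2 cells were lysed for total RNA; reporter-specific cDNA was PCR-amplified, fluorescently labelled and sized by capillary electrophoresis. Bidirectional curve fitting used DMSO as baseline.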

Assay [5] addresses Cellular tumor antigen p53 (Homo sapiens) (UniProt P04637). Put plainly: ATG_p53_CIS: Attagene CIS-FACTORIAL HepG2 Assay for human p53 Transcription Factor (AID 2282994). Particulars: HepG2 p53 cis-element reporter, Attagene mRNA; actives raise or lower the signal. In outline: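 Transiently transfected HepG2 (multiple cis reporter transcription units); exposure 24 h; reporter RNA via RT-PCR, 6-FAM extension, 2 h HpaI digest at 37 C, CE detection; DMSO baseline.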

Assay [6] is described as follows: BSK_3C_TissueFactor: BioMAP Diversity Plus: 3C Assay for Tissue Factor Biomarker Activity (AID 2282997). The following applies: BioMAP 3C HUVEC, tissue factor biomarker readout; actives raise or lower the signal. In outline: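 Readout: Tissue Factor ELISA. Cells: human primary umbilical vein endothelium. Time: 24 h after dosing. Analysis: bidirectional fit, DMSO baseline.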

Assay [7] is described as follows: BSK_3C_uPAR: BioMAP Diversity Plus: 3C Assay for Urokinase-type plasminogen activator receptor (uPAR) Biomarker Activity (AID 2282998). The following applies: BioMAP 3C HUVEC, uPAR biomarker ELISA; actives raise or lower the signal. The gist of the method:
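Values derive from bidirectional curve fitting relative to DMSO, which served as baseline of activity. uPAR was measured by ELISA in human umbilical vein endothelial primary cultures 24 h after compound addition.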

Assay [8] is described as follows: BSK_3C_VCAM1: BioMAP Diversity Plus: 3C Assay for Vascular cell adhesion molecule 1 (VCAM1) Biomarker Activity (AID 2282999). The following applies: BioMAP 3C HUVEC, VCAM1 ELISA, cytokine-stimulated; actives raise or lower the signal. The gist of the method:
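Activity fitted in both directions relative to DMSO, with ELISA measurement of the surface marker on primary HUVEC (3C) at 24 h post-treatment; parallel SRB staining (0.1% SRB, TCA-fixed, 560 nm) flagged overt cytotoxicity.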

A short description of assay [9]: BSK_4H_Eotaxin3: BioMAP Diversity Plus: 4H Assay for Eotaxin 3 Biomarker Activity (AID 2283000).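 Note: CCL26 protein level quantified by ELISA in parallel with SRB cytotoxicity check.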 Particulars: primary human endothelial cells (HUVEC); actives raise or lower the signal. In outline: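 HUVEC, 24 h post-dose, ELISA for Eotaxin-3/CCL26. Gain or loss of signal fitted bidirectionally vs DMSO baseline.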
In assay [10] the target is human Peroxisome Proliferator-activated Receptor alpha (PPARa), PPARA (gene 5465) (UniProt Q07869). Put plainly: ATG_PPARa_TRANS: Attagene TRANS-FACTORIAL HepG2 Assay for human Peroxisome Proliferator-activated Receptor alpha (PPARa) (AID 2283001; active = hit-call score of the fitted dose curve at least 0.9, where 1 is the maximum). The gist of the method: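 Transfected HepG2 cells treated with test chemical for 24 h. RNA isolated, reverse-transcribed with oligo(dT), PCR-amplified, FAM-labelled and HpaI-digested. Fragments sized by capillary electrophoresis; gain-of-signal fit relative to DMSO.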

The target of assay [11] is human Peroxisome Proliferator-activated Receptor delta (PPARd), PPARD (gene 5467) (UniProt Q03181). Kind of assay: ATG_PPARd_TRANS: Attagene TRANS-FACTORIAL HepG2 Assay for human Peroxisome Proliferator-activated Receptor delta (PPARd) (AID 2283002; active = hit-call score of the fitted dose curve at least 0.9, where 1 is the maximum). In outline: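 Transient HepG2 transfection (multiple GAL4-UAS RTUs, chimeric receptor-Gal4); 24 h dosing; total RNA → oligo(dT) RT → PCR → 6-FAM primer extension → HpaI cut → CE. Positive direction vs DMSO.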

In assay [12] the target is Nuclear respiratory factor 1 (Homo sapiens) (UniProt Q16656). Put plainly: ATG_NRF1_CIS: Attagene CIS-FACTORIAL HepG2 Assay for human Nuclear Respiratory Factor 1 (NRF1) Orphan Gene (AID 2282987). The following applies: HepG2 NRF1 cis-element reporter, Attagene multiplex; actives raise or lower the signal. In outline:
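HepG2 cells transiently transfected with multiple reporter transcription units under cis-regulatory promoter control, so endogenous transcription-factor activity is read. After 24 h compound exposure, reporter mRNA quantified by RT-PCR, fluorescent labelling, HpaI digestion and capillary electrophoresis; bidirectional fitting versus DMSO.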

A short description of assay [13]: ATG_NFI_CIS: Attagene CIS-FACTORIAL HepG2 Assay for human Nuclear Factor I (NFI) (AID 2282989). The following applies: HepG2 cis-regulatory reporter, NFI response element transcription; actives raise or lower the signal. The gist of the method:
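Multiplexed cis-reporter system in human HepG2 cells reports native TF activity as reporter mRNA induction 24 h post-dose. Fragments labelled with 6-FAM, HpaI-digested and resolved by capillary electrophoresis; activity fitted both directions versus DMSO.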

Assay [14] is described as follows: ATG_NF_kB_CIS: Attagene CIS-FACTORIAL HepG2 Assay for human Nuclear Factor Kappa B (NF-kB) (AID 2282991). The following applies: HepG2 Attagene cis-factorial NF-kB reporter mRNA; actives raise or lower the signal. The gist of the method: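 HepG2 cells transiently transfected with multiplexed cis-element reporter units measuring endogenous transcription factor activity; reporter mRNA read 24 h after dosing by RT-PCR, fluorescent labelling, HpaI digestion and capillary electrophoresis. Bidirectional fit against DMSO baseline.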

Assay [15] is described as follows: ATG_NRF2_ARE_CIS: Attagene CIS-FACTORIAL HepG2 Assay for human Nuclear Factor Erythroid 2 Related Factor 2 (NFR2) response to Antioxidant Response Elements (ARE) (AID 2282992).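 For AC50: reporter mRNA level measured by RT-PCR and capillary electrophoresis fluorescence.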 The following applies: HepG2 Attagene ARE/NRF2 reporter, transcription factor activity; actives raise or lower the signal. In outline:
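Fluorescence intensity of reporter-specific cDNA fragments, separated by capillary electrophoresis, reflects mRNA induction in transfected HepG2 cells at 24 h. Activity is fitted bidirectionally, DMSO serving as baseline.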

The nature of assay [16]: ATG_M_06_TRANS: Attagene TRANS-FACTORIAL HepG2 Assay for M06 Transcription Factor (Internal Marker) (AID 2282983; active = hit-call score of the fitted dose curve at least 0.9, where 1 is the maximum;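 note: reporter transcript level by RT-PCR then capillary electrophoresis fluorescence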). The following applies: HepG2 Attagene TRANS M06 internal marker reporter. The gist of the method: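 In this multiplexed HepG2 system, compounds are incubated 24 h with cells carrying GAL4-UAS reporter units. Reporter RNA is amplified and resolved by capillary electrophoresis, and induction is scored against DMSO.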

Assay [17] has as its target Nuclear receptor subfamily 4 group A member 2 (Homo sapiens) (UniProt P43354). Put plainly: ATG_NURR1_TRANS: Attagene TRANS-FACTORIAL HepG2 Assay for human Nuclear Receptor Related Protein 1 (NURR1) (AID 2282985; active = hit-call score of the fitted dose curve at least 0.9, where 1 is the maximum). The following applies: HepG2 Attagene TRANS reporter, mRNA readout. In outline: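 Measures transcriptional activation by an exogenous NR-Gal4 chimera in transfected HepG2 liver cells. After 24 h, reporter RNA is reverse-transcribed, amplified and resolved by capillary electrophoresis; DMSO defines baseline.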

Inconclusive results are not listed. More than one record can exist for a structure, and the calls need not agree. Calls of active or inactive are those of the source. Rule for the calls, unless noted: active = hit-call score of the fitted dose curve at least 0.9, where 1 is the maximum; inactive = score below 0.9.

Sequence of Nuclear respiratory factor 1 (Homo sapiens) (Q16656 whole entry, looked up): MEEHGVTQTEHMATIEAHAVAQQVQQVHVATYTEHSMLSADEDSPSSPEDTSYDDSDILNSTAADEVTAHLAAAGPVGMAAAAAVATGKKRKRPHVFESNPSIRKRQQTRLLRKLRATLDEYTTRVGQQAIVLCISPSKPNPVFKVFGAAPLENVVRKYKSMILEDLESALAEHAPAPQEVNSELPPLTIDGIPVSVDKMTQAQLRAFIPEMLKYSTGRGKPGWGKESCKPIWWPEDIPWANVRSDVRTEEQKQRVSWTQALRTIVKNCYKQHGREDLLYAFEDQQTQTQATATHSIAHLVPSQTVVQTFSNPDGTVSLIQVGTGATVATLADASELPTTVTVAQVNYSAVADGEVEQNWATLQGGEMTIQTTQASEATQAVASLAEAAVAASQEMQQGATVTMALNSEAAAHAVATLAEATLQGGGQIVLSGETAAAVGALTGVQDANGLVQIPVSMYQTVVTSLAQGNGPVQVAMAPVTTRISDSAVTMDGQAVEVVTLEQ
Sequence of human Peroxisome Proliferator-activated Receptor delta (PPARd), PPARD (gene 5467) (Q03181 whole entry, looked up, the tested form may be a part): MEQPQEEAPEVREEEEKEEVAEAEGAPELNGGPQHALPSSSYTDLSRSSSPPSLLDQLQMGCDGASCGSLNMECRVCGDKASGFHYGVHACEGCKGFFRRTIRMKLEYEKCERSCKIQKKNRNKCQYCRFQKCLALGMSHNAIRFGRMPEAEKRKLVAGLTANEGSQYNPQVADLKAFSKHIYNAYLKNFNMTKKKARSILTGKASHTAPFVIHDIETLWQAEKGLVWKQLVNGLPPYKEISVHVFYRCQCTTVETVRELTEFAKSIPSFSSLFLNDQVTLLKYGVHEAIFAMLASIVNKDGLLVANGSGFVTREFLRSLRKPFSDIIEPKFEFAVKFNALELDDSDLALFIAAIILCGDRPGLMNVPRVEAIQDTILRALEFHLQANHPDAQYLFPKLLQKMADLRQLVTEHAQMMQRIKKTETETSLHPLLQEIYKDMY
Sequence of Myc proto-oncogene protein (Homo sapiens) (P01106 whole entry, looked up): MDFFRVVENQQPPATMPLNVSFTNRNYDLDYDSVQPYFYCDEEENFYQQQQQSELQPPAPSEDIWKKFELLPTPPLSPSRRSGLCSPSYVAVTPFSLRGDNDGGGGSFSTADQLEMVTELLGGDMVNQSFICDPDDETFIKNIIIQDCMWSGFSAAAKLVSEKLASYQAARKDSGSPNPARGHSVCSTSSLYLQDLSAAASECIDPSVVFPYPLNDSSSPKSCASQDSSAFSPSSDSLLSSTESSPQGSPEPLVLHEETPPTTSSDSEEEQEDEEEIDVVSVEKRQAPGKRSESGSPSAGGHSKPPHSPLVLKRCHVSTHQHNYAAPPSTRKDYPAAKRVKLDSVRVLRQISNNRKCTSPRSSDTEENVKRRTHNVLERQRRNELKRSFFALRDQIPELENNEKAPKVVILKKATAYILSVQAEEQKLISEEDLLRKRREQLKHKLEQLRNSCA
Sequence of Transcriptional activator Myb (Homo sapiens) (P10242 whole entry, looked up): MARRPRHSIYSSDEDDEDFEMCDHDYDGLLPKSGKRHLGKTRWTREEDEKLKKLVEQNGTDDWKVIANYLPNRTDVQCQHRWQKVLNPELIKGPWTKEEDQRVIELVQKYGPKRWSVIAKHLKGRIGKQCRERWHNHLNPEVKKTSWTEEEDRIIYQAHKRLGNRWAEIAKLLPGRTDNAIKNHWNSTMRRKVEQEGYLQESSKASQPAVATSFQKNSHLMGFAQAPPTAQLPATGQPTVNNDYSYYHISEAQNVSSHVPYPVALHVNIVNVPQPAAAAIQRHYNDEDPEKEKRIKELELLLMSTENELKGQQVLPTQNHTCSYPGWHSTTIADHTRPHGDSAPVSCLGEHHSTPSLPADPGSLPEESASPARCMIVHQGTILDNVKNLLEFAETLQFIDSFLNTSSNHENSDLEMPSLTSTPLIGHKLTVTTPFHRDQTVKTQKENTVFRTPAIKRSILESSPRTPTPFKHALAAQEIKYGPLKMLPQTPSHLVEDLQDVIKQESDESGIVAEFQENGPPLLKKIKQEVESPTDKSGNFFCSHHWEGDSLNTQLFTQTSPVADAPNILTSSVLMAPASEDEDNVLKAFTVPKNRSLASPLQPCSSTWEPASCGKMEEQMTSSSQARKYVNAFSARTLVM
Sequence of Cellular tumor antigen p53 (Homo sapiens) (P04637 whole entry, looked up): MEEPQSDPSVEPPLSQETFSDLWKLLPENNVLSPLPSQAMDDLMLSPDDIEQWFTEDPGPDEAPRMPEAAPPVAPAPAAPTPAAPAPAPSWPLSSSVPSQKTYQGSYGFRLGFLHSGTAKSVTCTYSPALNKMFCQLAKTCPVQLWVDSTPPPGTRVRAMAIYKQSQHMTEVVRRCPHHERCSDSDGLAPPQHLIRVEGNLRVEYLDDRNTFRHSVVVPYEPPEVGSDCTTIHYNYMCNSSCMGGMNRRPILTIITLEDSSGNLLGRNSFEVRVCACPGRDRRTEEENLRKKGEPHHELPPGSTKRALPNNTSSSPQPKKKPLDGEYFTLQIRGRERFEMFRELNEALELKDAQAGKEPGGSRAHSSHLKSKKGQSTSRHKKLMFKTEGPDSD
Sequence of human Peroxisome Proliferator-activated Receptor alpha (PPARa), PPARA (gene 5465) (Q07869 whole entry, looked up, the tested form may be a part): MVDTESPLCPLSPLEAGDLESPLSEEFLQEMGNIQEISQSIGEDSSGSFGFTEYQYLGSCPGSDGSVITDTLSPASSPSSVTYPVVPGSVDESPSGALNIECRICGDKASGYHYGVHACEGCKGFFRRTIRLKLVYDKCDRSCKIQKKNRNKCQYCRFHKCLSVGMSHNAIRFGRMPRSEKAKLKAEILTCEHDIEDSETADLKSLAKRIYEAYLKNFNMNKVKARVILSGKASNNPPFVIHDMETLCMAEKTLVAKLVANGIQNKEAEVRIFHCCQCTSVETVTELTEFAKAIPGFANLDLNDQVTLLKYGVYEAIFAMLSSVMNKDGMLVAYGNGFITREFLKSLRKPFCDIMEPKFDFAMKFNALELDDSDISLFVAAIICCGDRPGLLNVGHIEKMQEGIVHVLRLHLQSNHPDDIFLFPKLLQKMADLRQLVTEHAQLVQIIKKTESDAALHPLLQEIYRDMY
Sequence of Nuclear receptor subfamily 4 group A member 2 (Homo sapiens) (P43354 whole entry, looked up, the tested form may be a part): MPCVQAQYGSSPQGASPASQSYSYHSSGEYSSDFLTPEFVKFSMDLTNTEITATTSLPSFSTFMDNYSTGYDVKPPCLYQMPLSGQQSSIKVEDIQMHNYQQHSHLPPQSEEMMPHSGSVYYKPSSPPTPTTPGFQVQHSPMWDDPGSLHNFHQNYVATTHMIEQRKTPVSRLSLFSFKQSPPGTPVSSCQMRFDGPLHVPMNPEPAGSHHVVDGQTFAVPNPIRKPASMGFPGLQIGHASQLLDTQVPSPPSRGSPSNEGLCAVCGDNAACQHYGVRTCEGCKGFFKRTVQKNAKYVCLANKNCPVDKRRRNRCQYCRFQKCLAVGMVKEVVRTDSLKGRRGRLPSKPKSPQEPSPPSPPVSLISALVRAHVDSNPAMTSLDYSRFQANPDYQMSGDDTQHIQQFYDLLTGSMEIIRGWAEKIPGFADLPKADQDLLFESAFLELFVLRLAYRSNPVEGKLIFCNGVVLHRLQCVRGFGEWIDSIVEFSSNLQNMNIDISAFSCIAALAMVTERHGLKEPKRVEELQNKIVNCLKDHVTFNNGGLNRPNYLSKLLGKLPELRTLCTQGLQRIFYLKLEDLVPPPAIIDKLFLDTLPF

Turning to `O=C(c1ccccc1)c1ccccc1`, the compound was called inactive in assay [1], in assay [2], in assay [3], in [4], in assay [5] and in [6]. The result in assay [7], in [8], in assay [9], in assay [10] and in assay [11] was inactive. In addition, in assay [5], the AC50 was 168 µM (active).
Regarding `CCCCCCCCCCCC(=O)NCCCN(C)C`, the call in assay [2], in assay [12], in assay [3], in assay [14], in [15] and in [10] was inactive. Also, the AC50 in assay [13] is 17.1 µM (active); in assay [4], 20.9 µM (active); in [5], 20.2 µM (active).
On to `COc1cccc(O)c1`, for which the outcome in assay [16], in assay [1], in assay [2], in assay [12], in assay [13] and in assay [3] was inactive. The compound was classed as inactive in assay [14], in [15], in [5], in assay [6], in [7] and in assay [8]. The result in assay [9] and in assay [11] was inactive.
As to `Cc1ccccc1OCC(=O)O`, the compound was classed as inactive in [1], in [17], in assay [12], in assay [13], in assay [3] and in assay [15]. Moreover, the outcome in assay [4] and in assay [11] was inactive. The AC50 in assay [2] is 164 µM (active).
As to `O=C1OC(=O)c2cc(-c3ccc4c(c3)C(=O)OC4=O)ccc21`, the outcome in assay [1], in [2], in [12], in assay [3], in [14] and in assay [15] was inactive. Besides, the compound was called inactive in assay [4] and in assay [5].
On to `c1cc2cccc3c4cccc5cccc(c(c1)c23)c54`, for which the call in assay [16], in assay [2], in assay [12], in assay [13], in assay [3] and in [14] was inactive. In addition, the call in assay [4], in [5], in [10] and in [11] was inactive. Besides, in assay [15], the AC50 is 19.8 µM (active).
On to `CCO[Si](CCC1CCC2OC2C1)(OCC)OCC` (configuration not stated), for which the compound was classed as inactive in [16], in assay [1], in assay [2], in assay [12], in assay [13] and in assay [3]. Besides, the result in assay [14], in assay [15], in assay [4], in assay [10] and in [11] was inactive.
`FC1(F)C=CC(F)(F)C1(F)F`: the compound was called inactive in assay [17], in assay [2], in assay [12], in assay [3], in assay [14] and in [15]. Moreover, the outcome in [4] and in [5] was inactive.
As to `c1cc[nH]c1`, the outcome in assay [16], in [2], in assay [12], in assay [13], in [3] and in assay [14] was inactive. The result in assay [15], in assay [4], in assay [5] and in assay [10] was inactive.

These data come from PubChem BioAssay (EPA / NIEHS).
